Assay results: PubChem BioAssay
For some assays here: Potency and affinity values are given separately. Activity calls are given as the source filed them. Unless noted, cut-off not given; nearly all actives show IC50 up to about 0.91 µM.

What follows are molecules tested against Protein kinase 7 (PK7), Plasmodium falciparum 3D7 (PF3D7_0213400) (UniProt Q7YTF7) (assay: inhibition of Plasmodium PK7 catalytic activity – biochemical, TCAMS antimalarial set, Kinase-Glo luminescence (AID 1159587; call rule not given here)). Settings: recombinant PfPK7, Kinase-Glo ATP depletion luminescence.
Sequence of Protein kinase 7 (PK7), Plasmodium falciparum 3D7 (PF3D7_0213400) (Q7YTF7 1-343): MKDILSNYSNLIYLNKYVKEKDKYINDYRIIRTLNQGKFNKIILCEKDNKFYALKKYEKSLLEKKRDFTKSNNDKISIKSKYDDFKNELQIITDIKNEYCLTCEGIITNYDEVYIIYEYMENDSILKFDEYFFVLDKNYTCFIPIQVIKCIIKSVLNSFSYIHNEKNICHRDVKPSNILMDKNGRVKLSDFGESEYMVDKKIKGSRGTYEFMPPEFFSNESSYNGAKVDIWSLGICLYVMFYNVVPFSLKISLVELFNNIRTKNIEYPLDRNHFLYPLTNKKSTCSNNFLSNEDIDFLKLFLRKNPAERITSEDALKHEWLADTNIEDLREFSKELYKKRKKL

outcome, inactive:
CCN(CC)CCCC(C)Nc1nc(C=Cc2ccc(Br)cc2)nc2cc(Cl)ccc12 (stereo not drawn), Cc1cccc(Cn2ccc3c(N)nc(N)nc32)c1, CC(=O)Nc1ccc(Nc2ncc([N+](=O)[O-])c(Nc3ccccc3C(N)=O)n2)cc1, O=C(Nc1ccc(OC2CCN(CC3CC3)CC2)c(Cl)c1)c1ccc2ncccc2c1, CCc1cc2c3c(N)nc(N)nc3ccc2n1C(C)(C)C, CC(Sc1n[nH]c(-c2ccccc2Br)n1)C(=O)Nc1ccc(F)cc1 (stereo not drawn), CC(CC1CCCCC1)NCc1ccccc1OCCC(=O)N1CCCC1C(N)=O (stereo not drawn), CCS(=O)(=O)c1ccc(OC)c(Nc2nccc(-c3c(-c4cccc(NC(=O)c5c(F)cccc5F)c4)nn4ncccc34)n2)c1, Clc1cccc(C=NNc2ccnc3cc(Cl)ccc23)c1, Cc1cc(OCCCN2CCCC2)ccc1NC(=O)COc1ccc(Cl)cc1C(=O)c1cc(C#N)cc(C(F)(F)F)c1, O=C(NNC(=O)c1ccc(CN2CCC(c3nc4ccccc4[nH]3)CC2)cc1)Nc1ccc(Oc2ccccc2)cc1, Cc1ccc(Cn2ccc3c4c(N)nc(N)nc4ccc32)cc1, S=C(Nc1ccc(Cl)cc1)Nc1ccc(Nc2ccccc2)cc1, COc1cc(Nc2nccc(-c3c(-c4cccc(NC(=O)c5c(F)cccc5F)c4)nn4ncccc34)n2)cc(OC)c1OC, Cc1ccc(-n2c(C)cc(C(=O)CN3C(=O)NC(Cc4ccccc4)C3=O)c2C)cc1 (stereo not drawn), CCn1c(-c2nonc2N)nc2c(-c3cc4ccccc4s3)ncc(C(=O)N3CCC(N)C3)c21 (stereo not drawn), Cc1ccccc1Cn1ccc2c3c(N)nc(N)nc3ccc21, C[C@H]1CN(Cc2ccc(-c3cccc(CNC(=O)c4cccc(C(=O)c5ccc(Cl)c(Cl)c5)c4)c3)s2)CCN1, COc1ccc(N=C(N)Nc2ccccc2)nc1Cc1ccccc1, Cc1[nH]nc2ccc(-c3cc(OC[C@@H](N)Cc4ccccc4)cnc3-c3cc4ccccc4s3)cc12, C=CC(C)C1OC(=O)c2cc(OC)cc(OC)c21 (stereo not drawn), CCNC(=O)Nc1ccc(N(C)c2ccnc(Nc3ccc(CS(C)(=O)=O)cc3)n2)cc1, CCN(CC)CCNC(=O)c1ccc(N=Cc2c(O)[nH]c3ccc(S(=O)(=O)Cc4c(Cl)cccc4Cl)cc23)cc1

These molecules were tested against Calcium-dependent protein kinase 4 (Plasmodium falciparum (isolate 3D7)) (UniProt Q8IBS5) (assay: PfCDPK4 kinase inhibitors, biochemical, TCAMS library (AID 1159588)). Settings: recombinant PfCDPK4, Kinase-Glo ATP depletion luminescence.
Sequence of Calcium-dependent protein kinase 4 (Plasmodium falciparum (isolate 3D7)) (Q8IBS5 whole entry, looked up): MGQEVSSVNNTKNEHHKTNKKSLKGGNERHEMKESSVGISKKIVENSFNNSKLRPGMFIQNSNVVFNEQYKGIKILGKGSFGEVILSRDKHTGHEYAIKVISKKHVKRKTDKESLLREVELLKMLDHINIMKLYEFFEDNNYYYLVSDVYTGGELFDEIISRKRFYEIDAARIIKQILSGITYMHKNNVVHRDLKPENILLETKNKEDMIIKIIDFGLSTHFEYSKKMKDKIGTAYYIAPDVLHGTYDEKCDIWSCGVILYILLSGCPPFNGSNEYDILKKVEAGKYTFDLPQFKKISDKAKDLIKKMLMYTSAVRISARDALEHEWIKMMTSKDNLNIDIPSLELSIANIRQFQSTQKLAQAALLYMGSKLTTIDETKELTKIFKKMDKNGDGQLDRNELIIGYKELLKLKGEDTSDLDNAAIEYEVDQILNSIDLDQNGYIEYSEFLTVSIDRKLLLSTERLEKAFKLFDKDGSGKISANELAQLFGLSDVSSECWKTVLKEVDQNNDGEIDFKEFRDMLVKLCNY

outcome, inactive:
O=C(NCCCCN1CCC(c2ccc3c(c2OCCCO)CCCC3)CC1)c1ccc(-c2ccc(C(F)(F)F)cc2)c(CO)c1, Cc1nc(Nc2ccc(F)cc2)nc(N2CCc3ccccc3[C@@H]2C)c1C, Cc1ccccc1Oc1ccc(Nc2ccnc(Nc3cccc(C(N)=O)c3)n2)cc1C(F)(F)F, Fc1ccccc1C=NNc1ccnc2cc(Cl)ccc12, O=c1c2cccnc2sn1-c1ccccc1, COc1ccc(CN2CCN(CC(=O)Nc3cc(Cl)ccc3-n3cncn3)CC2)cc1F, Clc1ccc(C=NNc2ccnc3cc(Cl)ccc23)cc1, O=C(CN1C(=O)CC1S(=O)(=O)Cc1ccco1)NCCCCCCc1ccc(F)cc1 (stereo not drawn), Cc1nc2ccccc2n1C1C[C@H]2CC[C@@H](C1)N2CCC1(c2ccccc2)CCN(C(=O)Nc2ccc(C(F)(F)F)cc2)CC1 (stereo partly drawn), c1ccc2sc(-c3csc(Nc4ccncc4)n3)nc2c1, CCN(CC)CCNC(=O)c1ccc(Nc2ncc([N+](=O)[O-])c(Nc3ccccc3OC)n2)cc1, CCN(CC)CCCC(C)Nc1nc(C=Cc2ccc(Br)cc2)nc2cc(Cl)ccc12 (stereo not drawn), Cc1cccc(Cn2ccc3c(N)nc(N)nc32)c1, CC(=O)Nc1ccc(Nc2ncc([N+](=O)[O-])c(Nc3ccccc3C(N)=O)n2)cc1, O=C(Nc1ccc(OC2CCN(CC3CC3)CC2)c(Cl)c1)c1ccc2ncccc2c1, CCc1cc2c3c(N)nc(N)nc3ccc2n1C(C)(C)C, CC(Sc1n[nH]c(-c2ccccc2Br)n1)C(=O)Nc1ccc(F)cc1 (stereo not drawn), CC(CC1CCCCC1)NCc1ccccc1OCCC(=O)N1CCCC1C(N)=O (stereo not drawn), Clc1cccc(C=NNc2ccnc3cc(Cl)ccc23)c1, Cc1cc(OCCCN2CCCC2)ccc1NC(=O)COc1ccc(Cl)cc1C(=O)c1cc(C#N)cc(C(F)(F)F)c1, O=C(NNC(=O)c1ccc(CN2CCC(c3nc4ccccc4[nH]3)CC2)cc1)Nc1ccc(Oc2ccccc2)cc1, Cc1ccc(Cn2ccc3c4c(N)nc(N)nc4ccc32)cc1, S=C(Nc1ccc(Cl)cc1)Nc1ccc(Nc2ccccc2)cc1, O=C(O)c1ccc(-c2cnc3ccc(NC4CCC(O)CC4)nn23)cc1 (stereo not drawn), Cc1ccc(-n2c(C)cc(C(=O)CN3C(=O)NC(Cc4ccccc4)C3=O)c2C)cc1 (stereo not drawn), Cc1ccccc1Cn1ccc2c3c(N)nc(N)nc3ccc21, C[C@H]1CN(Cc2ccc(-c3cccc(CNC(=O)c4cccc(C(=O)c5ccc(Cl)c(Cl)c5)c4)c3)s2)CCN1, COc1ccc(N=C(N)Nc2ccccc2)nc1Cc1ccccc1, C=CC(C)C1OC(=O)c2cc(OC)cc(OC)c21 (stereo not drawn), CCNC(=O)Nc1ccc(N(C)c2ccnc(Nc3ccc(CS(C)(=O)=O)cc3)n2)cc1
